Screens deposited in PubChem by National Center for Advancing Translational Sciences (NCATS).
Most compounds without a hit are left out; they make up all but 8% or so of the library.
LASV entry inh: Lassa virus entry inhibition; Lassa virus pseudotyped entry inhibition, cell-based qHTS; 4.1% of 18,000 active; Potency, µM (doses to about 49.2 µM), for inactives: at the highest dose activity change, negative = inhibition, usual class: inhibitors
MARV entry inh: inhibitors of Marburg virus binding or entry into cells; AID 720532; 6.5% of 18,000 active; Marburg virus pseudotype entry/binding inhibition, cell-based; Potency, µM (titrated, usually from 49.2 µM), inactives show at the highest dose activity change, negative = inhibition, actives largely listed as inhibitors
* = called active by the depositor; ? = inconclusive; nt = no result given; ! = not active in a repeat; [ ] = remark or other dose. The call rests on the fitted dose curve; tested in HEK293 cells. On the % scale 0 is the no-effect control and ±100 the full control effect; potency means the concentration at half of the fitted maximal effect.

SMILES	LASV entry inh	MARV entry inh
Cn1ccc2c(N3CCCCCC3)cc3c(c21)C1CCC3O1 (configuration not stated)	-22.2%	12.0%
O=P(O)(O)OCC(O)CO (configuration not stated)	-4.6%	4.4%
C=CCN1CCc2cc(O)c(O)cc2[C@H](c2ccccc2)C1	-6.7%	-11.9%
COC(=O)C1=C(C)NC(C)=C(C(=O)O[C@H]2CCN(Cc3ccccc3)C2)[C@H]1c1cccc([N+](=O)[O-])c1	?	22.4µM*
O=S(=O)(O)c1ccc2nc(-c3ccccc3)[nH]c2c1	?	-1.3%
O=S(=O)(c1cccc2c(I)cccc12)N1CCCNCC1	?	11.2µM*
COc1ccccc1-c1cc(NCc2cccnc2)ncn1	9.3%	10.6%
COc1ccc(CNc2nc(-c3ccccc3CN(C)C)nc3ccccc23)c(OC)c1	?	7.94µM*
Nc1nc2[nH]c(=O)[nH]c2c(=O)[nH]1	0.3%	5.7%
O=C(O)CCCC[C@@H]1SC[C@H]2NC(=O)N[C@@H]12	2.4%	-14.4%
COc1ccc2c(c1)CCc1cnc(-n3ncc(C(=O)NCCCN4CCOCC4)c3C)nc1-2	-6.8%	?
CC1(C)S[C@@H]2[C@H](NC(=O)C(C(=O)O)c3ccsc3)C(=O)N2[C@H]1C(=O)O (some centres not stated)	2.9%[17.8 µM]	-10.7%
COc1cc(O)cc(/C=C/c2ccccc2)c1	-29.1%	-11.8%
COc1ccc(COC(=O)NN=C2C[C@@H](O)[C@@H](O)[C@@H]3[C@H]4C(=O)N(C[C@@H]5CCCO5)C(=O)[C@@H]4CC[C@@H]23)cc1	?	6.3%[8.59 µM]
CC1(C)[C@@H](O)CC[C@]2(C)C3C(=O)C=C4C5C[C@@](C)(C(=O)O)CC[C@]5(C)CC[C@@]4(C)[C@]3(C)CC[C@@H]12 (some centres not stated)	3.8%	-10.2%
CCCCCCCCCCC/C=C\C/C=C\CCCC(=O)O	-6.9%	16.8%
CC[C@H](NC(=O)[C@H](CCC(=O)O)NC(=O)[C@H](CCC(=O)O)NC(=O)[C@H](CC(=O)O[S+](=O)([O-])c1cccc2c(NCCN)cccc12)NC(=O)[C@H](CCC(=O)O)NC(=O)[C@H](CC(=O)O)NC(C)=O)C(=O)ON[C@@H](C)C(=O)N[C@@H](CO)C(=O)N[C@@H](CCCCNC(=O)c1ccc(N=Nc2ccc(N(C)C)cc2)cc1)C(N)=O	-2.4%	11.2%
C/C(=N\O)c1ccc(OCC(=O)N2CCCCC2)cc1	8.6%	13.7%
CN(C)CCc1ccc(O)cc1	-15.5%	0.5%
CCOC(=O)C1(c2ccccc2)CCN(CCC(C#N)(c2ccccc2)c2ccccc2)CC1	7.94µM*	2.51µM*
C[C@]12CCC3c4ccc(O)cc4CCC3[C@@H]1CCC2=O (some centres not stated)	-16.9%[17.8 µM]	15.5%[17.8 µM]
OC[C@@H]1O[C@H](OC2[C@@H](O)[C@@H](O)C(O)O[C@@H]2CO)[C@H](O)[C@@H](O)[C@@H]1OC1O[C@H](CO)[C@@H](O)[C@H](O)[C@@H]1O (some centres not stated)	5.1%	7.9%
COc1ccc2c(c1)CCc1cnc(-n3ncc(C(=O)NCC(C)(C)CN(C)C)c3C)nc1-2	?	4.47µM*
O=C(C=Cc1ccccc1)N1CCC[C@H]1CO	3.3%[8.59 µM]	42.6%[8.59 µM]
CC(COc1ccccc1)N(CCCl)Cc1ccccc1 (configuration not stated)	28.2µM*!	0.1%
SMILES	LASV entry inh	MARV entry inh
CCC(=O)NCCC1CCc2ccc3c(c21)CCO3 (configuration not stated)	-7.2%	-6.4%
C#Cc1cccc(C(=O)NCc2nc(-c3cccc(NC(=O)c4ccccn4)c3)oc2C)c1	-5.8%	27.3%
C[C@H]1[C@H](c2ccccc2)Oc2cc(Br)ccc2S(=O)(=O)N1Cc1cccc(Cl)c1	11.4%	-34.0%
C=CCN1c2ccc(Br)cc2C(O)CS1(=O)=O (configuration not stated)	28.2%	?
Cc1cc(C(=O)Nc2cccc(-c3nc(CNC(=O)c4ccc[n+]([O-])c4)c(C)o3)c2)c(C)o1	-21.8%	-8.7%
O=c1[nH]c2ccccc2n1CCCN1CCN(C(c2ccccc2)c2ccccc2)CC1	?	15.8µM*
CC(N)C(O)c1ccc(O)c(O)c1 (configuration not stated)	-7.6%	11.2µM*!
CNC(=O)C[C@H]1C(=O)N(C2CCCCC2)C[C@@H]1C	12.4%	-8.2%
CN1CCC(N2CCN(C3CN(CCc4ccccc4)S(=O)(=O)C3)CC2)CC1 (configuration not stated)	14.6%	10.4%
COc1cccc(-n2c(SC)nnc2C2CCN(Cc3cccc(OC)c3O)CC2)c1	-2.7%	?
COCc1c(C(=O)NC2CCCCC2)cnn1-c1nccc(-c2cc(C)sc2C)n1	46.7%	80.5%
CC[C@H]1[C@@H]2C[C@H]3[C@@H]4N(C)c5ccccc5[C@]45C[C@@H](C2[C@H]5O)N3[C@@H]1O (some centres not stated)	0.3%[17.8 µM]	4.7%[17.8 µM]
Cc1ccc(OCC(O)C(C)NC(C)C)c2c1CCC2 (configuration not stated)	?	12.6µM*
CC(C)[C@@H](CC(=O)N[C@@H]1CCCC[C@H]1C(=O)N[C@H](CC(=O)N[C@@H](CCC(=O)O)CC(=O)O)Cc1c[nH]c2ccccc12)NC(=O)C[C@H](CO)NC(=O)[C@@H]1CNCC[C@H]1N	0.8%	-24.5%
O=C(Nc1ccc(C(=O)N2CCOCC2)cc1)C1CCCC1	4.6%	28.5%
CC[C@@H]1C(c2cccc(Cl)c2)=NN(c2ccccc2)[C@H]1C(=O)N1CCOC1=O	-4.5%	-19.7%
